Experimental data: PubChem BioAssay (NCI)
The panel holds about 83,000 compounds, 20% with a hit somewhere; the sample as a whole holds those more often.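 Cells were grown in 96-well plates and exposed to the test compound at a single concentration for 48 hours; results are reported as percent growth, with values below 10 considered active.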 Calls of active or inactive are those of the source.

What was measured:
Assay in all cases: NCI-60 one-dose screen, 48 h (100 = growth as untreated, 0 = no growth, -100 = all killed)
Conditions in all cases: 10 µM unless noted
NCI-H23 lung = test system: NCI-H23 lung
NCI-H226 lung = test system: NCI-H226 lung
NCI-H322M lung = test system: NCI-H322M lung
HOP-62 NSCLC = test system: HOP-62 NSCLC
NCI-H460 lung = test system: NCI-H460 lung
HOP-92 NSCLC = test system: HOP-92 NSCLC
NCI-H522 lung = test system: NCI-H522 lung
A549/ATCC NSCLC = test system: A549/ATCC NSCLC
786-0 renal = test system: 786-0 renal
COLO 205 colon = test system: COLO 205 colon
DU-145 prostate = test system: DU-145 prostate
MALME-3M melanoma = test system: MALME-3M melanoma
MDA-MB-231 breast = test system: MDA-MB-231 breast
RXF 393 renal = test system: RXF 393 renal
SF-268 CNS = test system: SF-268 CNS
SF-295 CNS = test system: SF-295 CNS
SF-539 CNS = test system: SF-539 CNS
UACC-257 melanoma = test system: UACC-257 melanoma
M14 melanoma = test system: M14 melanoma

Measured: growth

Nc1n[nH]c2cccc(C#Cc3cccc(NC(=O)c4cccc(C(F)(F)F)c4)c3)c12
inactive: NCI-H23 lung 39.5% | NCI-H226 lung 44% | NCI-H322M lung 46.5% | HOP-62 NSCLC 28.3% | NCI-H460 lung 40.3% | NCI-H522 lung 41.2% | A549/ATCC NSCLC 43.4% | 786-0 renal 23.1% | COLO 205 colon 16.5% | DU-145 prostate 48.5% | SF-268 CNS 32.7% | SF-295 CNS 50.3% | UACC-257 melanoma 50.3% | M14 melanoma 10.4%
active: HOP-92 NSCLC -4.2% | MALME-3M melanoma -0.658% | MDA-MB-231 breast 9.5% | RXF 393 renal -13.7% | SF-539 CNS -19.9%

COC(=O)CCCNS(=O)(=O)c1cc(C(=O)Nc2ccc(NC(=O)c3cc(S(=O)(=O)NCCCC(=O)OC)c(O)c(O)c3O)cc2)c(O)c(O)c1O
inactive: NCI-H23 lung 92.4% | NCI-H226 lung 98.4% | NCI-H322M lung 89.4% | HOP-62 NSCLC 98.5% | NCI-H460 lung 97.3% | HOP-92 NSCLC 115% | NCI-H522 lung 86.1% | A549/ATCC NSCLC 83.2% | 786-0 renal 112% | COLO 205 colon 114% | DU-145 prostate 98.1% | MALME-3M melanoma 105% | MDA-MB-231 breast 94.7% | RXF 393 renal 107% | SF-268 CNS 91.9% | SF-295 CNS 98.1% | SF-539 CNS 102% | UACC-257 melanoma 96.2% | M14 melanoma 98.3%

CC(=O)O[C@@H]1[C@@H](OC(C)=O)[C@H](OC(C)=O)CO[C@H]1Nc1cccc2ccccc12
inactive: NCI-H23 lung 94.8% | NCI-H226 lung 97.2% | NCI-H322M lung 94.4% | HOP-62 NSCLC 94.1% | NCI-H460 lung 98% | HOP-92 NSCLC 104% | NCI-H522 lung 68.3% | A549/ATCC NSCLC 102% | 786-0 renal 107% | COLO 205 colon 99.7% | DU-145 prostate 100% | MALME-3M melanoma 86.9% | MDA-MB-231 breast 89% | RXF 393 renal 105% | SF-268 CNS 83.1% | SF-295 CNS 94.5% | SF-539 CNS 90.2% | UACC-257 melanoma 103% | M14 melanoma 99.6%

Clc1ccc2c(NCCNc3nc(Cl)nc4ccccc34)ccnc2c1
active: NCI-H23 lung -61.7% | NCI-H226 lung -80% | NCI-H322M lung -26.4% | HOP-62 NSCLC -68.6% | NCI-H460 lung -65.4% | HOP-92 NSCLC -67.6% | NCI-H522 lung -84.6% | A549/ATCC NSCLC -88% | 786-0 renal -94.1% | COLO 205 colon -85.8% | DU-145 prostate -3.33% | MALME-3M melanoma -87.3% | MDA-MB-231 breast -87.8% | RXF 393 renal -77.2% | SF-268 CNS -58.1% | SF-295 CNS -76.7% | SF-539 CNS -84% | M14 melanoma -89.1%
inactive: UACC-257 melanoma 91.1%

COc1cc2nc(C(=O)N3CCCCC3)cc(Nc3ccccc3)c2cc1OC
inactive: NCI-H23 lung 96.7% | NCI-H226 lung 107% | NCI-H322M lung 96.1% | HOP-62 NSCLC 96% | NCI-H460 lung 102% | HOP-92 NSCLC 73.3% | NCI-H522 lung 65.7% | A549/ATCC NSCLC 98.1% | 786-0 renal 95.3% | COLO 205 colon 116% | DU-145 prostate 92.8% | MALME-3M melanoma 116% | MDA-MB-231 breast 88.6% | RXF 393 renal 101% | SF-268 CNS 84.2% | SF-295 CNS 96.3% | SF-539 CNS 95.5% | UACC-257 melanoma 108% | M14 melanoma 116%

COc1ccccc1S(=O)(=O)Nc1ccc2c3c(cc(-c4cnn(C)c4)nc13)C(=O)N2C
inactive: NCI-H23 lung 46.6% | NCI-H226 lung 61.9% | NCI-H322M lung 47.4% | HOP-62 NSCLC 33.3% | NCI-H460 lung 46.9% | HOP-92 NSCLC 27.4% | NCI-H522 lung 36% | A549/ATCC NSCLC 38.6% | 786-0 renal 43.8% | COLO 205 colon 15.8% | DU-145 prostate 64.2% | MALME-3M melanoma 51.2% | MDA-MB-231 breast 40.7% | RXF 393 renal 40.2% | SF-268 CNS 59.8% | SF-295 CNS 35.1% | SF-539 CNS 34.6% | UACC-257 melanoma 44.8% | M14 melanoma 42.6%

CCOc1ccccc1C(=O)N1CCN(c2cc(Cl)cc(Cl)c2)CC1
active: NCI-H460 lung 5.68% | NCI-H522 lung -6.41% | COLO 205 colon -65.9% | DU-145 prostate 8.76% | MDA-MB-231 breast 6.62% | SF-539 CNS -4.39% | M14 melanoma -23.3%
inactive: NCI-H23 lung 24.3% | NCI-H226 lung 65.6% | NCI-H322M lung 35% | HOP-62 NSCLC 27.1% | HOP-92 NSCLC 18.2% | A549/ATCC NSCLC 19.3% | 786-0 renal 14.5% | MALME-3M melanoma 45.3% | RXF 393 renal 40.9% | SF-268 CNS 30% | SF-295 CNS 17.9% | UACC-257 melanoma 51.1%

C=C1C(=O)O[C@H]2[C@H]1CC/C(COC(=O)c1ccc3ccccc3c1)=C\CC[C@@]1(C)O[C@@H]21
active: NCI-H23 lung 2.6% | NCI-H226 lung -82.3% | HOP-62 NSCLC -29.2% | NCI-H460 lung 8.67% | HOP-92 NSCLC -73.3% | NCI-H522 lung -77.3% | A549/ATCC NSCLC -52.7% | 786-0 renal -85.1% | COLO 205 colon -71.1% | DU-145 prostate -81.1% | MALME-3M melanoma -75.8% | MDA-MB-231 breast -62.3% | RXF 393 renal -91% | SF-268 CNS -41% | SF-539 CNS -94.9% | UACC-257 melanoma -24.6% | M14 melanoma -58.8%
inactive: NCI-H322M lung 45% | SF-295 CNS 43.1%

CCc1c2cc(Cl)ccc2n2cc(Cc3ccccc3)[nH]c(=O)c12
inactive: NCI-H23 lung 94.3% | NCI-H226 lung 100% | NCI-H322M lung 83.7% | HOP-62 NSCLC 103% | NCI-H460 lung 90.9% | HOP-92 NSCLC 96% | NCI-H522 lung 104% | A549/ATCC NSCLC 106% | 786-0 renal 109% | COLO 205 colon 97.5% | DU-145 prostate 104% | MALME-3M melanoma 85.3% | MDA-MB-231 breast 97.4% | RXF 393 renal 116% | SF-268 CNS 95.4% | SF-295 CNS 98.1% | SF-539 CNS 103% | UACC-257 melanoma 104% | M14 melanoma 99.9%
